# PubChem BioAssay (NCI)
# Where “and” joins values, the source holds several entries; their conditions need not be identical. Identical values can stand only once. About 83,000 compounds went through this panel and 20% of them were active in at least one assay; those are over-represented in the sample as a whole.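 A percent growth of 40 corresponds to 60% growth inhibition; 0 means no net growth; -100 means all cells died. Active threshold: below 10.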 Calls of active or inactive are those of the source.
# Legend:
# Experiment in all cases: NCI-60 one-dose screen, 48 h (100 = growth as untreated, 0 = no growth, -100 = all killed)
# Details in all cases: 10 µM unless noted
# DU-145 prostate = tested on: DU-145 prostate
# K-562 leukemia = tested on: K-562 leukemia
# MALME-3M melanoma = tested on: MALME-3M melanoma
# MDA-MB-231 breast = tested on: MDA-MB-231 breast
# RXF 393 renal = tested on: RXF 393 renal
# SF-268 CNS = tested on: SF-268 CNS
# SF-295 CNS = tested on: SF-295 CNS
# SF-539 CNS = tested on: SF-539 CNS
# UACC-257 melanoma = tested on: UACC-257 melanoma
# M14 melanoma = tested on: M14 melanoma
SMILES,growth (DU-145 prostate),growth (K-562 leukemia),growth (MALME-3M melanoma),growth (MDA-MB-231 breast),growth (RXF 393 renal),growth (SF-268 CNS),growth (SF-295 CNS),growth (SF-539 CNS),growth (UACC-257 melanoma),growth (M14 melanoma)
CC[C@]12C=CCN3CC[C@]4(C(=C(C(=O)OC)C1)Nc1cc5c(cc14)[C@@H]1[C@H](O5)[C@@H](O)[C@@]4(CC)CC(C(=O)OC)=C5Nc6cc(O)ccc6[C@@]56CCN1C46)C32 (stereo not given in full),22% (inactive),3.36% (active),19.3% (inactive),21% (inactive),-40.2% (active),6.98% (active),8.14% (active),4.2% (active),21.8% (inactive),15.7% (inactive)
FC(F)(F)c1cc(Br)cc(-c2cc(-c3ccc4c(c3)OCCO4)[nH]n2)c1,23.8% (inactive),14.6% (inactive),48.4% (inactive),1.68% (active),31.6% (inactive),41.7% (inactive),12.3% (inactive),-5.31% (active),80.4% (inactive),20.1% (inactive)
Cc1ccc(-c2csc(N/N=C/c3cccs3)n2)cc1,100% (inactive),74.4% (inactive),88.8% (inactive),92.5% (inactive),115% (inactive),106% (inactive),92.8% (inactive),104% (inactive),97.1% (inactive),90.4% (inactive)
NS(=O)(=O)c1cccc(Nc2nc(SCC(=O)c3ccc(Cl)cc3)nc3c2CCC3)c1,97.6% (inactive),90.2% (inactive),96.4% (inactive),92.5% (inactive),82.2% (inactive),82.8% (inactive),93.1% (inactive),88.3% (inactive),104% (inactive),101% (inactive)
CCc1cc(O)ccc1Nc1cc(-c2ccc(-n3cccn3)cc2)[nH]n1,71.5% (inactive),18.9% (inactive),110% (inactive),92.9% (inactive),108% (inactive),66% (inactive),36.5% (inactive),79.4% (inactive),70% (inactive),47.4% (inactive)
C[C@H](Nc1ncnc2ccc(-c3cnc(Cl)c(NS(C)(=O)=O)c3)cc12)c1ccccc1,-2.78% (active),17.2% (inactive),-43.1% (active),-17.1% (active),-54.5% (active),-3.03% (active),-25.6% (active),-42.8% (active),-18.4% (active),-13.5% (active)
CN1CCN(c2ccc(Nc3nc(NCCNS(=O)(=O)c4ccc(Cl)cc4)c4sccc4n3)cc2)CC1,98.2% (inactive),9.68% (active),105% (inactive),95% (inactive),41.2% (inactive),70% (inactive),97.9% (inactive),85.5% (inactive),87.5% (inactive),102% (inactive)
COc1ccc(CC(C)=C(c2ccc(OCCN3CCCC3)cc2)c2ccc(OCCN3CCCC3)cc2)cc1,-88.6% (active),1.41% (active),-82.9% (active),-83.9% (active),-95.3% (active),-64.4% (active),-87.7% (active),-90.1% (active),-86.6% (active),-87.5% (active)
O=[N+]([O-])c1ccc(NC(=S)NNC(=S)Nc2ccc(F)cc2)cc1,105% (inactive),49.8% (inactive),90.1% (inactive),92.4% (inactive),104% (inactive),95.1% (inactive),82.3% (inactive),94.9% (inactive),97.8% (inactive),92.1% (inactive)
Nn1c(=O)n(-c2cccc(C(F)(F)F)c2)c(=O)c2cc(-c3ccc(F)cc3F)ccc21,24.4% (inactive),6.85% (active),-17.2% (active),-10.2% (active),3.65% (active),17.8% (inactive),-4.06% (active),19.4% (inactive),-8.9% (active),17.1% (inactive)
C/C=C/CC(C)C(O)[C@H](NC(=O)[C@@H]1CCCN1C(=O)[C@](C)(CC)NC(=O)CCCCCCCCC)C(=O)N[C@@](C)(CC)C(=O)N[C@@H](CCC(N)=O)C(=O)N[C@H](CCC(N)=O)C(=O)NC(C)(C)C(=O)NC(C)(C)C(=O)N[C@@H](CCC(N)=O)C(=O)N[C@H](CC(C)C)C(=O)N[C@H](CO)CC(C)C (stereo not given in full),-21.7% (active) and -48.7% (active),14.5% (inactive) and 10.4% (inactive),29.9% (inactive) and -95.9% (active),63.4% (inactive) and -96% (active),0.95% (active) and -63% (active),20.8% (inactive) and -63.8% (active),11.3% (inactive) and -81.6% (active),39.5% (inactive) and -100% (active),21.1% (inactive) and -71.1% (active),54.7% (inactive) and -71.4% (active)
COc1cc2c3c(cc4c5c(ccc4c3c1OC)OCO5)N(CCN(C)C)C2=O,0.415% (active),1.42% (active),-79.8% (active),-1.13% (active),-88.5% (active),5.2% (active),-16.8% (active),-58.4% (active),-32.9% (active),-54.5% (active)
CC(C)(O)c1cncc(-c2ccc3ncc(C#N)c(N4CCc5cc(F)c(Cl)cc54)c3c2)c1,11.7% (inactive),29.6% (inactive),-12.8% (active),20.4% (inactive),-34.1% (active),21.5% (inactive),-10.9% (active),-15% (active),11% (inactive),10.3% (inactive)
COC(=O)c1ccc(NC2=C(Cl)C(=O)C(C)=C(C)C2=O)cc1,85.3% (inactive),4.61% (active),85% (inactive),68.9% (inactive),65.8% (inactive),87.3% (inactive),36.6% (inactive),65.9% (inactive),79.5% (inactive),45.8% (inactive)
C=C(C)[C@@H]1CC[C@]2(COP(=O)(OCC)OCC)CC[C@]3(C)[C@H](CC[C@@H]4[C@@]5(C)CC[C@H](OP(=O)(OCC)OCC)C(C)(C)[C@@H]5CC[C@]43C)[C@@H]12,69.7% (inactive),19.6% (inactive),50.8% (inactive),50.7% (inactive),45.3% (inactive),64.6% (inactive),14.6% (inactive),70.5% (inactive),46.8% (inactive),51.6% (inactive)
CCCCCCOC(=O)c1cc(-c2ccc(F)cc2)nc2ccccc12,105% (inactive),101% (inactive),97.1% (inactive),85.6% (inactive),96.8% (inactive),96.1% (inactive),98% (inactive),99.9% (inactive),99.1% (inactive),96.9% (inactive)
Cc1cc(NS(=O)(=O)c2ccc(NC(=O)CSc3nc4ccccc4c(=O)n3-c3ccccc3)cc2)no1,108% (inactive),54.1% (inactive),94.7% (inactive),98.7% (inactive),93.8% (inactive),98.9% (inactive),99.2% (inactive),95.3% (inactive),98.4% (inactive),90.3% (inactive)
Brc1cccc(-c2cc(-c3ccc4c(c3)OC=CO4)[nH]n2)c1,54.8% (inactive),13.6% (inactive),25.6% (inactive),53.2% (inactive),60.2% (inactive),64.6% (inactive),38% (inactive),49.3% (inactive),67.5% (inactive),15.7% (inactive)
Cc1cc(Br)ccc1-n1cc(C#N)c(N)c1C(=O)c1ccc(Br)cc1,119% (inactive),119% (inactive),106% (inactive),93.6% (inactive),108% (inactive),114% (inactive),98.5% (inactive),97.4% (inactive),103% (inactive),89.4% (inactive)
Fc1cccc(Cl)c1/C=N/Nc1nc(N/N=C/c2c(F)cccc2Cl)nc(N2CCCCC2)n1,61% (inactive),32.3% (inactive),-4.19% (active),42.1% (inactive),-3.38% (active),36.7% (inactive),2.57% (active),56.3% (inactive),11.7% (inactive),11.9% (inactive)
O=C(/C=C/Nc1ccc(S(=O)(=O)Nc2ncccn2)cc1)c1ccc(N=Cc2c(O)[nH]c3ccccc23)cc1,116% (inactive),97.1% (inactive),127% (inactive),99.9% (inactive),113% (inactive),112% (inactive),105% (inactive),102% (inactive),101% (inactive),109% (inactive)
CCOC(=O)Nc1ccc2c(ccn2C(=O)c2cccc(F)c2)c1,29.5% (inactive),14.2% (inactive),61.7% (inactive),52.8% (inactive),19.3% (inactive),65.8% (inactive),19.6% (inactive),0.0722% (active),74.4% (inactive),25.3% (inactive)
CCCNNC(=O)c1ccc(-c2ccc(NC(=O)CCCCCCC(=O)N[C@H](C(=O)N3C[C@H](O)C[C@H]3C(=O)N[C@@H](C)c3ccc(-c4scnc4C)cc3)C(C)(C)C)cc2)cc1,32.4% (inactive),15.5% (inactive),32% (inactive),24.1% (inactive),-33% (active),46.3% (inactive),46.8% (inactive),27.3% (inactive),23.6% (inactive),39.8% (inactive)
CC(C)(C)OC(=O)Nc1ccc(-c2cccc(Oc3ccc4nnc(Cl)n4n3)c2)cc1,82.7% (inactive),31.2% (inactive),106% (inactive),83.8% (inactive),89.8% (inactive),104% (inactive),84.1% (inactive),92.7% (inactive),87.1% (inactive),65.9% (inactive)
O=C(Nc1cccc(Cl)c1)Nc1nc2cc([N+](=O)[O-])ccc2o1,52.7% (inactive),37.8% (inactive),29.7% (inactive),61.4% (inactive),67.4% (inactive),37.3% (inactive),51% (inactive),59.4% (inactive),54.6% (inactive),39.5% (inactive)
